# Out of some 400,000 compounds screened, about 2,100 (0.53%) were called active. Not shown: some 14% with an inconclusive outcome. How the calls were made is not given here. Shown is part of a subset that was picked to be rich in actives.
# Biological target: Ataxin-2 (Homo sapiens) (UniProt Q99700)
# Assay: qHTS for Inhibitors of ATXN expression.
# Format: functional
# Ataxin-2 (Homo sapiens), sequence (Q99700 whole entry): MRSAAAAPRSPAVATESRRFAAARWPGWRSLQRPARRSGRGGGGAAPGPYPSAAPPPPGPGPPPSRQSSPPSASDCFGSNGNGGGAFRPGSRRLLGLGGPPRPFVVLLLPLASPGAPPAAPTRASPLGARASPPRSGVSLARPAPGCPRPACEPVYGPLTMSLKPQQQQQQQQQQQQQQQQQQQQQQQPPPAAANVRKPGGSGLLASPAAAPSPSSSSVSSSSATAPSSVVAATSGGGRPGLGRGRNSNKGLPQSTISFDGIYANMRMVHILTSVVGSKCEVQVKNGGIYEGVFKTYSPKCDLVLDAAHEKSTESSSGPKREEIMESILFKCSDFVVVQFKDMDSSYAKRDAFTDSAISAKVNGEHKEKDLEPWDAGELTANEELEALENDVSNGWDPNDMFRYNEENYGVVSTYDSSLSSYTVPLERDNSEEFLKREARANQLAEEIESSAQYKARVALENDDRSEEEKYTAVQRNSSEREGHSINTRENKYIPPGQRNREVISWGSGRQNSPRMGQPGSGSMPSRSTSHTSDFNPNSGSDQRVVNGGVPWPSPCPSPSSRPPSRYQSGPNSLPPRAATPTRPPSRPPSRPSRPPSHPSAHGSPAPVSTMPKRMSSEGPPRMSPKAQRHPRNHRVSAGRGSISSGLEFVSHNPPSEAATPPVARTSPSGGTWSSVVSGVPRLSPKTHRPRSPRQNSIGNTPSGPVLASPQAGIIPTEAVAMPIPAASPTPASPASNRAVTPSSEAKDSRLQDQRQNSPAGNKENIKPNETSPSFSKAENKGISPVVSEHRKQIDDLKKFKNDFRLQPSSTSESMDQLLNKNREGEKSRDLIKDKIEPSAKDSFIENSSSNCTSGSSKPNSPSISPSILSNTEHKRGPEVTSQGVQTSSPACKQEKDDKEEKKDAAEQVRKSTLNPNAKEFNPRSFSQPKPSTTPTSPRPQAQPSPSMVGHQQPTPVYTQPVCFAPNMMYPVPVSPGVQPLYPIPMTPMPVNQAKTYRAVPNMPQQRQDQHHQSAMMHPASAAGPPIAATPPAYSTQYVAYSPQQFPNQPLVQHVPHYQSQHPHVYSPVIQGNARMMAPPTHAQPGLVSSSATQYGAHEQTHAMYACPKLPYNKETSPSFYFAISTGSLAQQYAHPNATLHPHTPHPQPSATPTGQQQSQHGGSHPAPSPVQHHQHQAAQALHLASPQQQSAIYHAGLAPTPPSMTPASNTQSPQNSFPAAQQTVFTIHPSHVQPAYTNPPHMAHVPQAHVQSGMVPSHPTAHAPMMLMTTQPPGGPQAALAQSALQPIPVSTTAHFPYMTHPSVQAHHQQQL
row,Compound,Potency
1,COc1ccc(C(=O)NNC(=O)CSc2nc3c(=O)n(C)c(=O)n(C)c3[nH]2)cc1,inactive
2,O=C(O)c1cc(N/N=C/c2cccc3ccccc23)ccc1Cl,inactive
3,O=C(c1nnsc1S(=O)(=O)c1ccc(Cl)cc1)N1CCOCC1,26.7 µM (active)
4,CC(=O)c1ccc(NC(=O)COC(=O)C2CC3C=CC2C3)cc1 (stereo not given),inactive
5,N#CC1=C(N)OC2=C(CC/C2=C\c2ccccc2Cl)C1c1ccccc1Cl (stereo not given),inactive
6,CC(Oc1ccc(Cl)cc1)C(=O)Nc1sccc1C(N)=O (stereo not given),inactive
7,COc1ccc2cc(/C=N/NC(=O)CN(c3ccccc3C)S(=O)(=O)c3ccccc3)c(Cl)nc2c1,inactive
8,CNc1ccc2c3c(cccc13)C(=O)N(C)C2=O,inactive
9,COC(=O)c1c(NC(=O)c2ccc(S(=O)(=O)N3CCCC(C)C3)cc2)sc2c1CCN(C(C)C)C2 (stereo not given),inactive
10,Cc1cccc(N2C(=O)c3cccc4c(N)ccc(c34)C2=O)c1,inactive
11,CC(/C=N\NC(=O)Cn1cncn1)=C/c1ccc(C(C)C)cc1,inactive
12,CCCn1c(=N)c(C(=O)NCc2cccnc2)cc2c(=O)n3cccc(C)c3nc21,inactive
13,CCc1noc(C)c1C(=O)N1CCN(c2cccc(Cl)c2)CC1,inactive
14,N=c1c(S(=O)(=O)c2ccc(Br)cc2)cc2c(=O)n3ccccc3nc2n1Cc1ccco1,inactive
15,CCN(CC)C(=O)c1cc2c(=O)n3cccc(C)c3nc2s1,inactive
16,O=C(N/N=C/c1c(O)ccc2ccccc12)c1cccc(C(F)(F)F)c1,inactive
17,Cc1ccc(S(=O)(=O)c2c(C)nn(C(C)(C)C)c2OC(=O)C(C)C)cc1,inactive
18,O=c1cc(C(Cl)(Cl)Cl)oc2c1ccc1ccccc12,35.5 µM (active)
19,O=C(CSc1nnc(O)nc1O)N/N=C/C=C/c1ccccc1,inactive
20,CCC1CSC(Nc2ccc(C(=O)/C=C/c3ccc(OC)c(OC)c3)cc2)=N1 (stereo not given),39.8 µM (active)
21,Cc1nn(Cc2ccccc2)c(C)c1C(=O)N1CCN(S(=O)(=O)/C=C/c2ccccc2)CC1,inactive
22,N=C(NOC(=O)CCCOc1ccccc1)c1cccc(Br)c1,inactive
23,COCCN1C(=O)c2[nH]nc(-c3cc(C)ccc3O)c2C1c1ccc(C(C)C)cc1 (stereo not given),39.8 µM (active)
24,CCN=C(S)N1CCN(S(=O)(=O)c2ccc(C)c(C)c2)CC1,inactive

row,Compound,Potency
1,COCCn1c(SCC(=O)NC2CCCCC2)nnc1-c1ccncc1,inactive
2,Cc1cccc(C)c1OCC(O)CN1CCC(CN2C(=O)c3cccc4cccc(c34)C2=O)CC1 (stereo not given),25.1 µM (active)
3,COc1cc(N)ccc1Nc1c2ccccc2nc2ccccc12,inactive
4,Cn1nc(-c2ccccn2)nc2c(=O)n(C)c(=O)nc1-2,17.8 µM (active)
5,Cc1nc(-c2ccc(S(=O)(=O)Nc3cc(S(=O)(=O)N(C)C)ccc3C)s2)cs1,inactive
6,COC(=O)CSc1nc(N)c2c3c(sc2n1)C(c1ccccc1)SC(c1ccccc1)C3 (stereo not given),35.5 µM (active)
7,O=C(c1ccccc1)c1ccccc1N1C(=O)C=CC1=O,23.8 µM (active)
8,Nc1c(C(=O)Nc2ccccc2)sc2nc(-c3ccco3)ccc12,inactive
9,CCc1c(C)c2cc(Cl)c(O)c(CN(C)C)c2oc1=O,inactive
10,CCN(CC)c1ccc2cc(-c3nnc(-c4cccc(Cl)c4)o3)c(=O)oc2c1,inactive
11,COc1ccccc1NC(=O)c1sc2nc(C)c(C(=O)Nc3ccc(Cl)cc3)c(-c3ccc(Br)cc3)c2c1N,inactive
12,Cc1ccc2c(CN(C)Cc3cccc(Cl)c3)cc(=O)oc2c1C,inactive
13,Cc1cccc(Nc2nc(-c3ccccc3)c(C(=O)Nc3cccnc3)s2)c1,inactive
14,O=c1c(Cl)c(Cl)cnn1Cc1nnc(-c2ccccc2Br)o1,39.8 µM (active)
15,O=C(Nc1cccc(NC(=O)c2cccc([N+](=O)[O-])c2)n1)c1cccc([N+](=O)[O-])c1,inactive
16,c1ccc(-c2c(-c3ccccc3)n(Cc3ccco3)c3ncnc(NCCCn4ccnc4)c23)cc1,25.1 µM (active)
17,N=c1c(C(=O)NCCc2ccccc2)cc2c(=O)n3ccccc3nc2n1CC1CCCO1 (stereo not given),inactive
18,CCc1cc(=O)oc2cc(OC(=O)CN3C(=O)NC4(CCCC4)C3=O)ccc12,inactive
19,COc1ccc(C(=O)/C=C/Sc2nc3ccccc3o2)cc1,39.8 µM (active)
20,Cc1ccc(C(C)C)c(OCC(=O)Nc2ccc3c(c2)nc(CCN2CCCCC2)n3C)c1,39.8 µM (active)
21,COCCn1c(-c2ccc(-c3ccc([N+](=O)[O-])cc3Br)o2)nc2c1c(=O)[nH]c(=O)n2CC(C)C,inactive
22,Clc1ccc(-c2nc(N3CCOCC3)nc3ccccc23)cc1,inactive
23,COc1ccc(OC)c(/C=C2\Oc3cc(OCC(=O)N4CCC(C(=O)O)CC4)ccc3C2=O)c1,inactive
24,O=[N+]([O-])c1ccc(C2NS(=O)(=O)N=C3CCCCCN32)cc1 (stereo not given),inactive

row,Compound,Potency
1,Nc1c(N(CCC2=CCCCC2)C(=O)COc2ccc(F)cc2)c(=O)[nH]c(=O)n1Cc1ccccc1,39.8 µM (active)
2,COc1ccc(/C=C/C(=O)Nc2ccc(S(=O)(=O)N3CCOCC3)cc2)c(OC)c1,inactive
3,O=CN/C=C/c1cc(O)ccc1O,35.5 µM (active)
4,CCOC(=O)c1sc2c(c1C)C(c1cccs1)C1=C(O)CCCC1=N2 (stereo not given),inactive
5,O=C(CN1C(=O)NC(Cc2c[nH]c3ccccc23)C1=O)Nc1cccc(S(=O)(=O)N2CCCC2)c1 (stereo not given),inactive
6,C=CCn1c(N)c(C(=O)OCCC)c2nc3ccccc3nc21,inactive
7,C=CCn1c(SCC(=O)c2[nH]c(C)c(C(=O)OCC)c2C)nc2scc(-c3ccc(OC)c(OC)c3)c2c1=O,20 µM (active)
8,N=C(NOC(=O)COc1ccc(Br)cc1Cl)c1ccncc1,inactive
9,O=C(Nc1ccccc1)Nc1sccc1-c1nc2ccccc2s1,inactive
10,Cc1ccc(F)c([C@H]2[C@H]3C=CC[C@@H](C)[C@@H]3C(=O)N2Cc2ccccc2)c1,39.8 µM (active)
11,COc1cccc(-c2ccc3c(N)c(C(=O)NCc4ccc(Cl)cc4)sc3n2)c1,inactive
12,Brc1ccc2nc(-c3cccs3)c(NCC3CCCO3)n2c1 (stereo not given),inactive
13,COc1ccc(-c2nnc(-c3ccccc3)o2)cc1OC,inactive
14,CC1=C(C(=O)N(C(C)C)C(C)C)CC(CC(=O)NCCCCc2ccccc2)C(=O)N1CCC1=CCCCC1 (stereo not given),39.8 µM (active)
15,NNc1ncnc2sc3c(c12)CCC3,inactive
16,O=C(CCCCCn1c(=S)[nH]c2ccc(N3CCOCC3)cc2c1=O)NC1CCN(Cc2ccccc2)CC1,inactive
17,COc1ccc(C(=O)c2sc3nc(-c4ccccc4)ccc3c2N)cc1,inactive
18,CC(C)(C)SCCNS(=O)(=O)c1ccc(C#N)cc1,inactive
19,COc1ccc2nc(N3CCCC(O)C3)c(C#N)cc2c1 (stereo not given),inactive
20,Oc1c(Br)cc(Br)cc1/C=N\c1cccnc1,inactive
21,Cc1cc(C)cc(NC(=O)COC(=O)[C@@H](NC(=O)c2ccco2)C(C)C)c1,inactive
22,Cc1cc(C)n(-c2ccc(C(=O)Nc3ccc(C)c(S(=O)(=O)N4CCOCC4)c3)cc2)n1,12.6 µM (active)

# Reference: ChEMBL document CHEMBL1201862, “PubChem BioAssay data set” (2004)
